Where “and” joins values, the source holds several entries; their conditions need not be identical. Equal values may be shown once. Calls of active or inactive are those of the source.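 How the source made its calls: active means compounds whose cell count with miR-34 switched on is under 0.7 times the count with it off; inactive means the rest.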
Experiment: sensitizers of A549 cells to miR-34 induction, primary screen, imaging, A549 dox-inducible miR-34, nuclei and caspase counts (AID 1347080); further: test concentration not given here
Conditions: A549 miR-34 inducible, Hoechst nuclei count, 48 h; hits give low values; cell number ratio, induced over uninduced

SMILES	fold change
CC1CC(OC(=O)C(O)c2ccccc2)CC(C)(C)N1C (configuration not stated)	0.792 (inactive)
O=C(O)c1ccccc1OP(=O)(O)O	0.878 (inactive)
Cc1ccnc(NS(=O)(=O)c2ccc(N)cc2)n1	0.871 (inactive) and 0.913 (inactive)
Cc1c(NC(C)C)c(=O)n(-c2ccccc2)n1C	0.876 (inactive)
Nc1ccc(S(=O)(=O)Nc2cnc3ccccc3n2)cc1	0.892 (inactive) and 0.874 (inactive)
COc1ccc(C(=O)c2ccccc2O)c(O)c1	0.854 (inactive) and 0.825 (inactive)
CC(=O)[C@@]1(O)CC[C@H]2[C@@H]3C[C@H](C)C4=CC(=O)C=C[C@]4(C)[C@@]3(F)[C@@H](O)C[C@@]21C	0.84 (inactive)
Nc1c2ccccc2nc2ccccc12	2.19 (inactive)
COc1c2occc2c(OC)c2c(=O)cc(C)oc12	0.924 (inactive)
O=C(O)CCCC[C@@H]1SC[C@@H]2NC(=O)N[C@@H]21	0.845 (inactive)
COc1cnc(NS(=O)(=O)c2ccc(N)cc2)nc1	0.943 (inactive) and 0.91 (inactive) and 0.881 (inactive)
Nc1ncnc2nc[nH]c12	0.911 (inactive) and 0.881 (inactive)
CCCCOC(=O)c1ccc(N)cc1	0.764 (inactive) and 0.971 (inactive)
NS(=O)(=O)c1cc2c(cc1Cl)NC(CSCc1ccccc1)=NS2(=O)=O	0.856 (inactive) and 0.772 (inactive)
Nc1nc2c(c(=O)[nH]1)N(C=O)C(CNc1ccc(C(=O)N[C@@H](CCC(=O)O)C(=O)O)cc1)CN2 (some centres not stated)	0.908 (inactive) and 0.841 (inactive)
CCCCC(CC)CN1CN(CC(CC)CCCC)CC(C)(N)C1 (configuration not stated)	0.838 (inactive)
C[C@H](N)[C@H](O)c1cccc(O)c1	0.936 (inactive) and 0.834 (inactive)
NC(=O)NC1NC(=O)NC1=O (configuration not stated)	0.95 (inactive) and 0.875 (inactive)
C[N+]12CCC(CC1)C(OC(=O)C(O)(c1ccccc1)c1ccccc1)C2 (configuration not stated)	0.841 (inactive) and 0.859 (inactive)

SMILES	fold change
O=C(O)c1ccccc1O	0.935 (inactive) and 0.936 (inactive)
CCOc1ccc(Cc2nccc3cc(OCC)c(OCC)cc23)cc1OCC	0.917 (inactive)
C[C@@H]1C[C@H]2[C@@H]3C[C@H](F)C4=CC(=O)C=C[C@]4(C)[C@@]3(F)[C@@H](O)C[C@]2(C)[C@@]1(O)C(=O)CO	0.863 (inactive)
Oc1c(Br)cc(Br)c2cccnc12	0.97 (inactive)
Cc1c(Nc2ncccc2C(=O)O)cccc1C(F)(F)F	0.839 (inactive) and 0.931 (inactive) and 0.832 (inactive)
CCN(CC)CCNC(=O)c1cc(Br)c(N)cc1OC	0.86 (inactive)
CCCCN(CCCC)CCCOC(=O)c1ccc(N)cc1	0.866 (inactive) and 0.888 (inactive)
O=C(O)c1ccccc1C(=O)Nc1ccc(S(=O)(=O)Nc2nccs2)cc1	0.914 (inactive) and 0.897 (inactive)
CCC(Cc1c(I)cc(I)c(N)c1I)C(=O)O (configuration not stated)	0.941 (inactive) and 0.781 (inactive)
Nc1ccc(S(=O)(=O)Nc2nccs2)cc1	0.93 (inactive) and 0.957 (inactive) and 0.871 (inactive)
Nc1ccc(S(=O)(=O)NC(=O)c2ccccc2)cc1	0.806 (inactive) and 0.919 (inactive)
CN1[C@@H]2CC[C@H]1CC(OC(=O)C(O)c1ccccc1)C2 (some centres not stated)	0.916 (inactive)
CCOC(=O)c1ccc(N)cc1	0.793 (inactive) and 0.945 (inactive) and 0.848 (inactive)
CC(NCCC(c1ccccc1)c1ccccc1)c1ccccc1 (configuration not stated)	0.975 (inactive)
CCN1CCCC(OC(=O)C(c2ccccc2)c2ccccc2)C1 (configuration not stated)	0.985 (inactive) and 0.905 (inactive)
CCCCc1nc(Cl)c(CO)n1Cc1ccc(-c2ccccc2-c2nn[nH]n2)cc1	0.884 (inactive) and 0.804 (inactive)
CC1(C)O[C@@H]2C[C@H]3[C@@H]4C[C@H](F)C5=CC(=O)CC[C@]5(C)[C@H]4[C@@H](O)C[C@]3(C)[C@]2(C(=O)CO)O1	0.775 (inactive)
COc1cc(NS(=O)(=O)c2ccc(N)cc2)ncn1	0.902 (inactive) and 0.903 (inactive)
